{"source": "PubChem BioAssay AID1851", "about": "(National Center for Advancing Translational Sciences (NCATS), 2009)", "note": "Where “and” joins values, the source holds several entries; their conditions need not be identical. Identical values can stand only once. About 2,600 (16%) of roughly 16,000 compounds were called active. Not shown: some 20% with an inconclusive outcome. Calls follow the shape of the dose curve; as a rule, active = well fitted curve in the direction sought with a large enough effect; inconclusive = small, poorly fitted or top-dose-only effect, or effect the other way; inactive = no such curve, though single readings can be large or run the other way. The list comes from a sample in which actives are over-represented; it also holds similar structures and randomly drawn compounds. More than one record can exist for a structure, and the calls need not agree. % is scaled to controls: 0 for no effect and ±100 for the full control effect.", "data": [{"biological_target": "Cytochrome P450 2D6 (Homo sapiens) (UniProt P10635)", "sequence (P10635 whole entry, looked up)": "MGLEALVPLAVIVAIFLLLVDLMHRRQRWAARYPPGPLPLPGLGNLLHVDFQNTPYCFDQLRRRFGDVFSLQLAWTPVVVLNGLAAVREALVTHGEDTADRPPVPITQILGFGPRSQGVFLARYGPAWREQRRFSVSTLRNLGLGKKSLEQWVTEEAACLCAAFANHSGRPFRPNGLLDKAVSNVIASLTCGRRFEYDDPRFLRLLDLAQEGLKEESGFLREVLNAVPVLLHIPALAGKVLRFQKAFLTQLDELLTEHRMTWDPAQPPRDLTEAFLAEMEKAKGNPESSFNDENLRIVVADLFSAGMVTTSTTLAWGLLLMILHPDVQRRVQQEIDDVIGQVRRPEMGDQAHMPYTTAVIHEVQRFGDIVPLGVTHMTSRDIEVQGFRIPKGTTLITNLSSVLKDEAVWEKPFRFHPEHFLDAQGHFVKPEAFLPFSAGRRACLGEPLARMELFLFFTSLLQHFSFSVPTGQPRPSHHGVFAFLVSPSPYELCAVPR", "assay": "Cytochrome panel assay with activity outcomes", "conditions": "recombinant CYP, pro-luciferin dealkylation, luminescence, p450-cyp2d6; series mostly up to 57.1 µM; activity, negative = inhibition: at the top concentration", "values": [{"smiles": "C=C(C)[C@H]1CC[C@]2(CO)CC[C@]3(C)[C@@H](CC[C@H]4[C@@]5(C)CC[C@@H](O)C(C)(C)[C@@H]5CC[C@@]43C)[C@H]12", "activity, negative = inhibition": "-7.87% [at 25.6 µM] (inactive)"}, {"smiles": "Cc1ccccc1-c1cncnc1NCCc1cnc[nH]1", "AC50": "12.6 µM (active)"}, {"smiles": "NCC#Cc1ccccc1", "activity, negative = inhibition": "-4.23% (inactive)"}, {"smiles": "c1csc(CN2CCCC3(CCNCC3)C2)n1", "activity, negative = inhibition": "-11.9% (inactive)"}, {"smiles": "CC(C)(c1ccc(OC[C@@H]2CO2)cc1)c1ccc(OC[C@H]2CO2)cc1", "activity, negative = inhibition": "5.45% (inactive)"}, {"smiles": "CCC(CC)C(=O)NC1CCSC1=O", "note": "(configuration not stated)", "activity, negative = inhibition": "0.616% (inactive)"}, {"smiles": "c1cc(CN2CCC3(CCNCC3)CC2)ccn1", "activity, negative = inhibition": "10.6% (inactive)"}, {"smiles": "CC[C@]1(OC(=O)CN)C(=O)OCc2c1cc1n(c2=O)Cc2cc3ccccc3nc2-1", "activity, negative = inhibition": "-0.998% [at 11.4 µM] (inactive)"}, {"smiles": "CCNC(=O)[C@@H]1O[C@@H](n2cnc3c(N)ncnc32)[C@@H](O)[C@H]1O", "activity, negative = inhibition": "-3.38% (inactive)"}, {"smiles": "C(=NC12CN3CN(CN(C3)C1)C2)c1cccs1", "activity, negative = inhibition": "5.66% (inactive)"}, {"smiles": "C[C@@H]1O[C@H](OC2[C@@H](O)[C@H](O)C(O)[C@H](O)[C@H]2O)[C@@H](N)C[C@@H]1N=C(N)C(=O)O", "note": "(some centres not stated)", "activity, negative = inhibition": "3.95% [at 11.4 µM] (inactive)"}, {"smiles": "O=C(Nc1ccccc1)N1CC2(CCN(C(=O)Oc3ccccc3)CC2)C1", "AC50": "inactive"}, {"smiles": "Clc1cncc(N2CCNCC2)n1", "activity, negative = inhibition": "-5.59% (inactive)"}, {"smiles": "C[N+](C)(C)CCCCCC[N+](C)(C)C", "activity, negative = inhibition": "-2.19% (inactive)"}, {"smiles": "C[N+](C)(C)CC#CCN1CCCC1=O", "AC50": "inactive and 3.98 µM (active)"}, {"smiles": "CCC(COC(=O)NC)NC(=O)Oc1ccccc1", "note": "(configuration not stated)", "AC50": "inactive"}, {"smiles": "N#CC(=C(/N)Sc1ccccc1N)/C(C#N)=C(/N)Sc1ccccc1N", "AC50": "0.02 µM (active)"}, {"smiles": "C[C@@H]1O[C@H](O[C@H]2C[C@@H](O)[C@@]3(CO)[C@H]4[C@@H](O)C[C@]5(C)[C@@H](C6=CC(=O)OC6)CC[C@]5(O)[C@H]4CC[C@]3(O)C2)[C@@H](O)[C@H](O)[C@@H]1O", "activity, negative = inhibition": "2.17% [at 25.6 µM] (inactive)"}, {"smiles": "O=C(CCCN1CCC2(CC1)C(=O)N(Cc1cccc(F)c1)CN2c1ccccc1)c1ccc(F)cc1", "AC50": "3.16 µM (active)"}, {"smiles": "COc1cc(CN2CCN(C(=O)COc3ccccc3)CC2)cc(OC)c1OC", "activity, negative = inhibition": "-3.69% (inactive)"}, {"smiles": "O=c1cc(-c2ccc(O)cc2)oc2c([C@H]3O[C@@H](CO)[C@@H](O)[C@@H](O)[C@@H]3O)c(O)cc(O)c12", "activity, negative = inhibition": "-1.71% [at 25.6 µM] (inactive)"}, {"smiles": "CS(=O)(=O)O[C@H]1CN2CCC1CC2", "activity, negative = inhibition": "2.87% [at 11.4 µM] (inactive)"}, {"smiles": "c1ccc(C2CC2)c(OCC2=NCCN2)c1", "AC50": "25.1 µM (active) and 5.01 µM (active)"}, {"smiles": "COc1ccc2c(c1)C13CCCC[C@@H]1C(C2)N(C)CC3", "note": "(some centres not stated)", "AC50": "3.98 µM (active)"}, {"smiles": "Cc1nnc2ccc(-c3cccc(C(F)(F)F)c3)nn12", "activity, negative = inhibition": "-2.28% (inactive)"}, {"smiles": "COc1cc2c3cc1Oc1cc(ccc1O)C[C@@H]1c4c(cc(OC)c(O)c4Oc4cccc(c4)C[C@H]3N(C)CC2)CC[N+]1(C)C", "activity, negative = inhibition": "2.51% [at 25.6 µM] (inactive)"}, {"smiles": "COc1cc([C@@H](O)CN)ccc1O", "activity, negative = inhibition": "-2.5% (inactive)"}, {"smiles": "COc1ccc(C(=O)O[C@H]2CC[C@@]3(C)[C@H]4CC[C@H]5[C@]3(C[C@]3(O)[C@H]6CN7C[C@H](C)CC[C@H]7[C@](C)(O)[C@]6(O)[C@H](O)C[C@]53O)O[C@]24O)cc1OC", "activity, negative = inhibition": "13.4% [at 11.4 µM] (inactive)"}, {"smiles": "c1ccc(CCCCN2CCC(c3ccccc3)CC2)cc1", "AC50": "0.0398 µM (active)"}, {"smiles": "CCCCn1c(O)c(C=NCCN2CCCCC2)c(=O)[nH]c1=O", "activity, negative = inhibition": "-3.07% (inactive)"}, {"smiles": "N[C@H](Cc1c[nH]c2ccccc12)P(=O)(O)O", "activity, negative = inhibition": "-0.254% [at 11.4 µM] (inactive)"}, {"smiles": "NCCc1c[nH]c2ccc(OC(=O)C(=O)O)cc12", "activity, negative = inhibition": "-17.3% [at 11.4 µM] (inactive)"}, {"smiles": "C=C(C)[C@H]1CC[C@]2(C(=O)O)CC[C@]3(C)[C@@H](CC[C@H]4[C@@]5(C)CC[C@@H](O)C(C)(C)[C@@H]5CC[C@@]43C)[C@H]12", "activity, negative = inhibition": "7.05% [at 25.6 µM] (inactive)"}, {"smiles": "CC(=O)OCC(=O)[C@@H]1CC[C@H]2[C@H]3CC[C@H]4C[C@@H](O)CC[C@]4(C)[C@@H]3C(=O)C[C@@]12C", "activity, negative = inhibition": "3.28% [at 25.6 µM] (inactive)"}, {"smiles": "CC(=O)O[C@H]1CC[C@@]2(C)[C@@H](CC[C@H]3[C@H]2CC(=O)[C@]2(C)[C@@H]3C[C@@H](N3CC3)[C@H]2C(C)=O)C1", "activity, negative = inhibition": "-8.74% [at 11.4 µM] (inactive)"}, {"smiles": "O=C(O)c1nn(Cc2ccc(Cl)cc2Cl)c2ccccc12", "activity, negative = inhibition": "0.0532% (inactive)"}, {"smiles": "CC(C)C(=O)Nc1ccc([N+](=O)[O-])c(C(F)(F)F)c1", "activity, negative = inhibition": "-17.2% [at 25.6 µM] (inactive)"}, {"smiles": "Cc1ccc2cc3cc(C(=O)N4CCC5(CC4)OCCO5)oc3nc2c1", "activity, negative = inhibition": "-17.5% (inactive)"}, {"smiles": "Fc1ccc(C(OCCN2CCN(C/C=C\\c3ccccc3)CC2)c2ccc(F)cc2)cc1", "AC50": "7.94 µM (active)"}, {"smiles": "Cc1cc(NC(=O)CCC(=O)N2CCC3(CC2)OCCO3)no1", "activity, negative = inhibition": "4.64% (inactive)"}, {"smiles": "Cc1cc(Cc2cc(C)c(N)cc2N)c(N)cc1N", "activity, negative = inhibition": "-18.6% [at 11.4 µM] (inactive)"}, {"smiles": "Ic1ccccc1CN[C@@H]1C2CCN(CC2)[C@H]1C(c1ccccc1)c1ccccc1", "AC50": "0.0631 µM (active)"}, {"smiles": "O=C1CCCN1CC#CCN1CCCC1", "AC50": "inactive and 7.94 µM (active)"}, {"smiles": "C[C@@H]1[C@H]2C=C[C@@H]1[C@@H](c1c3ccc(=O)c(O)c-3oc3c(O)c(O)ccc13)[C@@H]2C(=O)O", "activity, negative = inhibition": "2.68% [at 11.4 µM] (inactive)"}, {"smiles": "CCCN(CCC)[C@@H]1CCc2c(OC)cccc2[C@@H]1C", "AC50": "inactive"}, {"smiles": "CNC(=S)NC1CC2CCCC(C1)N2CC(C)C", "note": "(configuration not stated)", "AC50": "5.01 µM (active)"}, {"smiles": "CC[C@@H](CO)NC(=O)[C@H]1C=C2c3cccc4c3c(cn4C)C[C@H]2N(C)C1", "AC50": "12.6 µM (active)"}, {"smiles": "O=C(CCN1CC2CCC(CC2)C1)c1cccs1", "AC50": "2 µM (active)"}, {"smiles": "O=C1C=C2C=C[C@H]3C[C@@]2(O1)[C@H]1CCCCN31", "activity, negative = inhibition": "1.85% [at 25.6 µM] (inactive)"}, {"smiles": "O=C(O)[C@H]1[O][Sb][O][C@@H](C(=O)O)C1O", "note": "(some centres not stated)", "activity, negative = inhibition": "-8.1% [at 11.4 µM] (inactive)"}, {"smiles": "C[C@@H]1[C@@H](C)N1C[C@H](O)Cn1ccnc1[N+](=O)[O-]", "note": "(some centres not stated)", "activity, negative = inhibition": "4.54% [at 11.4 µM] (inactive)"}, {"smiles": "COC(=O)[C@H]1[C@H](c2ccccc2)C(=O)[C@@]2(O)c3ccccc3O[C@@]12c1ccccc1", "activity, negative = inhibition": "1.53% [at 11.4 µM] (inactive)"}]}]}
